The source of these data is the supplement of paper PMC11482750.

± gives the standard deviation of the averaged measurements.

Compound in one assay: C=CCN=C=S [allyl isothiocyanate]
In words: control-subtracted net OSN firing rate; higher = stronger neuronal activation. To be noted: odorant dilution (vol/vol): 1/100. Summed up: (§1)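 Single sensillum recordings were taken from palp or antennal olfactory sensory neurons of 1–5-day-old fed females of Scaptomyza species or of D. melanogaster wild-type, mutant or at1 empty-neuron lines expressing Or42a homologs. Odorants (1:100 vol/vol in mineral oil or dimethyl sulfoxide) were pulsed for 1 s into 16 ml/min filtered air. Replicate means are given of spikes counted over 0.5 s from 0.2 s after onset, after background subtraction, doubling and solvent correction.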
S. pallida pb1b-like: the “control-subtracted net OSN firing rate” value was -11 ± 11 spikes/s.
Still for that read-out and setting: to S. flava pb2b-like belongs -0.333 ± 12 spikes/s; to S. pallida pb1a-like, 109 ± 21 spikes/s; to Canton-S (D. melanogaster) pb2b, -1.54 ± 9 spikes/s.
On the same count and under the same terms, to S. hsui pb3a-like belongs 0 ± 12 spikes/s; to S. flava pb3b-like, 2 ± 14 spikes/s; to Or67dGal4, UAS-Dmel Or42a at1, 94.3 ± 58 spikes/s.
Same read-out and setting: with S. montana pb2b-like the figure was 2 ± 4.2 spikes/s; with Or67dGal4, UAS-Sfla Or42a3 at1, 127 ± 27 spikes/s; with S. montana pb1b-like, -19 ± 14 spikes/s.
For S. pallida pb2a-like, the “control-subtracted net OSN firing rate” value was found to be 9 ± 9.5 spikes/s.
The same measure, in the same setting: with S. montana pb3a-like the figure was 9.67 ± 6.5 spikes/s; with S. montana pb2a-like, 0.667 ± 4.1 spikes/s.
On the same count and under the same terms, to Canton-S (D. melanogaster) pb1b belongs -8.93 ± 11 spikes/s; to S. montana pb1a-like, 126 ± 16 spikes/s; to Canton-S (D. melanogaster) pb3a, 7.56 ± 4.9 spikes/s.
On the same count and under the same terms, to Canton-S (D. melanogaster) pb3b belongs -3.33 ± 8.2 spikes/s; to Canton-S (D. melanogaster) pb2a, 1.69 ± 6.9 spikes/s.
As to S. hsui pb3b-like, the “control-subtracted net OSN firing rate” value was -2.67 ± 4.5 spikes/s.
On the same count and under the same terms, with S. pallida pb3b-like the figure was -5.67 ± 14 spikes/s; with S. pallida pb3a-like, -6.33 ± 7 spikes/s.
Take S. hsui pb1a-like: the “control-subtracted net OSN firing rate” value was 124 ± 17 spikes/s.
The same measure, in the same setting: to S. flava pb1a-like belongs 123 ± 14 spikes/s.
The same measure, in the same setting: with S. pallida pb2b-like the figure was 2.33 ± 5.3 spikes/s; with S. hsui pb2b-like, 0.667 ± 4.1 spikes/s.
Regarding Or67dGal4, UAS-Sfla Or42a2 at1, the “control-subtracted net OSN firing rate” value was determined as 39.7 ± 29 spikes/s.
The same measure, in the same setting: to S. hsui pb1b-like belongs -15 ± 6.4 spikes/s; to S. flava pb2a-like, -1.67 ± 6.9 spikes/s.
The same measure, in the same setting: with S. flava pb3a-like the figure was 6 ± 8.3 spikes/s; with Or67dGal4, UAS-Spal Or42a at1, 201 ± 39 spikes/s.
On the same count and under the same terms, to S. montana pb3b-like belongs 3 ± 7.9 spikes/s.
In the case of S. flava pb1b-like, the “control-subtracted net OSN firing rate” value is -21 ± 16 spikes/s.
The same measure, in the same setting: with Canton-S (D. melanogaster) pb1a the figure was 134 ± 36 spikes/s; with S. hsui pb2a-like, -2 ± 4.7 spikes/s.

Compound in another assay: CC(C)CN=C=S [isobutyl isothiocyanate]
The description is as above. To be noted: odorant dilution (vol/vol): 1/100. Summed up:
as §1
Turning to S. pallida pb1b-like, the “control-subtracted net OSN firing rate” value is -8.67 ± 14 spikes/s.
Turning to S. flava pb2b-like, the “control-subtracted net OSN firing rate” value is -4.33 ± 14 spikes/s.
S. pallida pb1a-like: the “control-subtracted net OSN firing rate” value came to 26 ± 12 spikes/s.
As for Canton-S (D. melanogaster) pb2b, the “control-subtracted net OSN firing rate” value is -0.286 ± 8.4 spikes/s.
Same read-out and setting: with S. hsui pb3a-like the figure was -4.33 ± 7.9 spikes/s.
The same measure, in the same setting: to S. flava pb3b-like belongs -3.67 ± 24 spikes/s.
Same read-out and setting: with Or67dGal4, UAS-Dmel Or42a at1 the figure was 5.33 ± 7.7 spikes/s; with S. montana pb2b-like, 3.67 ± 5.3 spikes/s.
Or67dGal4, UAS-Sfla Or42a3 at1: the “control-subtracted net OSN firing rate” value came out at 77.7 ± 25 spikes/s.
For S. montana pb1b-like, the “control-subtracted net OSN firing rate” value was -18 ± 11 spikes/s.
Still for that read-out and setting: to S. pallida pb2a-like belongs 5.33 ± 6.4 spikes/s; to S. montana pb3a-like, 5 ± 8.5 spikes/s.
On the same count and under the same terms, to S. montana pb2a-like belongs 1.67 ± 4.5 spikes/s; to Canton-S (D. melanogaster) pb1b, 1.33 ± 9.2 spikes/s.
On the same count and under the same terms, with S. montana pb1a-like the figure was 110 ± 18 spikes/s; with Canton-S (D. melanogaster) pb3a, 1.5 ± 6 spikes/s.
For Canton-S (D. melanogaster) pb3b, the “control-subtracted net OSN firing rate” value was -1.5 ± 9.8 spikes/s.
On the same count and under the same terms, with Canton-S (D. melanogaster) pb2a the figure was 1.43 ± 7.3 spikes/s.
With S. hsui pb3b-like, the “control-subtracted net OSN firing rate” value is -1.33 ± 3.9 spikes/s.
On the same count and under the same terms, to S. pallida pb3b-like belongs -4 ± 7.9 spikes/s; to S. pallida pb3a-like, -5.67 ± 5.8 spikes/s.
Same read-out and setting: with S. hsui pb1a-like the figure was 10 ± 5.1 spikes/s.
In the case of S. flava pb1a-like, the “control-subtracted net OSN firing rate” value came to 107 ± 32 spikes/s.
As to S. pallida pb2b-like, the “control-subtracted net OSN firing rate” value turned out to be 6 ± 4 spikes/s.
Still for that read-out and setting: to S. hsui pb2b-like belongs 7 ± 8.2 spikes/s; to Or67dGal4, UAS-Sfla Or42a2 at1, -2 ± 3.1 spikes/s; to S. hsui pb1b-like, -3.33 ± 8.7 spikes/s.
Turning to S. flava pb2a-like, the “control-subtracted net OSN firing rate” value came out at 0.667 ± 5.8 spikes/s.
Still for that read-out and setting: to S. flava pb3a-like belongs 4.67 ± 6.8 spikes/s; to Or67dGal4, UAS-Spal Or42a at1, 42.2 ± 14 spikes/s.
The same measure, in the same setting: to S. montana pb3b-like belongs -0.667 ± 7.8 spikes/s; to S. flava pb1b-like, -26.3 ± 24 spikes/s.
The same measure, in the same setting: with Canton-S (D. melanogaster) pb1a the figure was 0.222 ± 8.7 spikes/s; with S. hsui pb2a-like, 2 ± 7.3 spikes/s.

Compound in a further assay: CCC(C)N=C=S [sec-butyl isothiocyanate]
Described as above. The note with it: odorant dilution (vol/vol): 1/100. Put shortly: as §1
With S. pallida pb1b-like, the “control-subtracted net OSN firing rate” value was -1 ± 13 spikes/s.
Turning to S. flava pb2b-like, the “control-subtracted net OSN firing rate” value is -0.333 ± 6.4 spikes/s.
For S. pallida pb1a-like, the “control-subtracted net OSN firing rate” value was found to be 17.3 ± 13 spikes/s.
In the case of Canton-S (D. melanogaster) pb2b, the “control-subtracted net OSN firing rate” value turned out to be 0.571 ± 8.4 spikes/s.
On the same count and under the same terms, to S. hsui pb3a-like belongs -2 ± 10 spikes/s; to S. flava pb3b-like, -3.33 ± 16 spikes/s; to Or67dGal4, UAS-Dmel Or42a at1, 4.33 ± 11 spikes/s.
For the target S. montana pb2b-like, the “control-subtracted net OSN firing rate” value was 4.33 ± 6.2 spikes/s.
Same read-out and setting: with Or67dGal4, UAS-Sfla Or42a3 at1 the figure was 29.4 ± 17 spikes/s.
On the same count and under the same terms, with S. montana pb1b-like the figure was -8.33 ± 9.7 spikes/s.
Still for that read-out and setting: to S. pallida pb2a-like belongs 10.7 ± 9.5 spikes/s; to S. montana pb3a-like, 1 ± 7.9 spikes/s; to S. montana pb2a-like, 3 ± 10 spikes/s.
Canton-S (D. melanogaster) pb1b: the “control-subtracted net OSN firing rate” value is -0.667 ± 9.4 spikes/s.
Same read-out and setting: to S. montana pb1a-like belongs 48.3 ± 20 spikes/s; to Canton-S (D. melanogaster) pb3a, 3.67 ± 8 spikes/s; to Canton-S (D. melanogaster) pb3b, 1.33 ± 7 spikes/s.
Same read-out and setting: with Canton-S (D. melanogaster) pb2a the figure was 5.43 ± 6.9 spikes/s; with S. hsui pb3b-like, -3 ± 1.7 spikes/s.
The same measure, in the same setting: to S. pallida pb3b-like belongs 5.33 ± 17 spikes/s.
S. pallida pb3a-like: the “control-subtracted net OSN firing rate” value was -5 ± 14 spikes/s.
Same read-out and setting: with S. hsui pb1a-like the figure was 8.67 ± 7.3 spikes/s; with S. flava pb1a-like, 30.3 ± 26 spikes/s.
On to S. pallida pb2b-like, for which the “control-subtracted net OSN firing rate” value turned out to be 8.33 ± 3.4 spikes/s.
Same read-out and setting: to S. hsui pb2b-like belongs 5.33 ± 6.3 spikes/s.
The same measure, in the same setting: with Or67dGal4, UAS-Sfla Or42a2 at1 the figure was -1.71 ± 6.6 spikes/s; with S. hsui pb1b-like, 4.33 ± 7.4 spikes/s.
The same measure, in the same setting: to S. flava pb2a-like belongs 3 ± 7.8 spikes/s; to S. flava pb3a-like, 0.333 ± 11 spikes/s; to Or67dGal4, UAS-Spal Or42a at1, 22.8 ± 9.7 spikes/s.
Turning to S. montana pb3b-like, the “control-subtracted net OSN firing rate” value was 3.67 ± 6.9 spikes/s.
Turning to S. flava pb1b-like, the “control-subtracted net OSN firing rate” value was -2.33 ± 32 spikes/s.
The same measure, in the same setting: with Canton-S (D. melanogaster) pb1a the figure was 3.56 ± 4.9 spikes/s; with S. hsui pb2a-like, 2 ± 4.7 spikes/s.
